LDHA block: LDHA (human) enzyme inhibition; 0.15% of 480,000 active; purified LDHA, NADH/diaphorase-resazurin fluorescence; stronger effect = lower value; AID 1347041; activity change, % (values are at about 110 or 230 µM); in the data active means activity change below about -30%; inconclusive means mostly about -25% to -30%;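 further: plate controls were DMSO wells for no effect and wells without enzyme for full effect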
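LDH5 2 nM; NADH 0.06 mM, pyruvate 0.2 mM; 200 mM Tris pH 7.4, EDTA, Tween-20; 5 min RT. Detection: diaphorase 0.133 mg/mL + resazurin 37 µM, fluorescence ex540/em590 at 0 and 20 min; normalized to enzyme-free and DMSO wells.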
RORgamma inh: ROR gamma (mouse) transcription inhibition; P51450; Potency, µM (titrated, usually from 53.6 µM), without a hit: at the top dose activity change, negative = inhibition, most hits filed as inhibitors; Drosophila S2 Gal4-RORgamma UAS-luciferase reporter, 20 h; 5.4% of 310,000 active; AID 2551; further: potency means the concentration at half of the fitted maximal effect; nearly all actives have a fitted effect of over 60% in size
Target sequence (P51450 whole entry, looked up, the tested form may be a part): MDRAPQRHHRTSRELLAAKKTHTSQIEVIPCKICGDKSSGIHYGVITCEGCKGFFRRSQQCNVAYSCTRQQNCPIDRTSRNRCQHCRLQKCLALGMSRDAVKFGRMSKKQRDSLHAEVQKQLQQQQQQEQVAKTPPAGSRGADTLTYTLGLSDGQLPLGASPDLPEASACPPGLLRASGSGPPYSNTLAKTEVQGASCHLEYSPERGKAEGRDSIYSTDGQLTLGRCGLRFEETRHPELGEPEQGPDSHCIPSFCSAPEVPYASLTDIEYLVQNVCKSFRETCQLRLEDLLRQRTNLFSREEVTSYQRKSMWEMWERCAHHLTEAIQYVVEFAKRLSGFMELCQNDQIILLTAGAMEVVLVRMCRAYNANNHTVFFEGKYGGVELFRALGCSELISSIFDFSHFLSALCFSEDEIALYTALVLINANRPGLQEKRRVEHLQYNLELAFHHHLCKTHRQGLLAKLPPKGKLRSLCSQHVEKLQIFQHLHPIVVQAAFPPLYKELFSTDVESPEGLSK
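Luminescence from a UAS-regulated Photinus luciferase reporter in stably transfected Drosophila Schneider cells is measured; decreased signal marks ROR gamma inhibition. Fusion expression is induced by 700 uM copper sulfate for 20 hr.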
TDP1 cell CPT: growth inhibition of DT40 Tdp1-/-;hTDP1 cells with camptothecin (screen for TDP1 inhibitors) | chicken DT40 Tdp1-/-;hTDP1 cells + 20 nM CPT, ATP luminescence, 48 h | Potency, µM (series often up to 46.2 µM), without a hit: at the highest dose activity change, negative = growth inhibition, hits mostly inhibitors | 12% of 420,000 active; further: potency means the concentration at half of the fitted maximal effect; nearly all actives have a fitted effect of over 55% in size
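Chicken DT40 Tdp1-/- cells stably complemented with human TDP1 were seeded at 400 cells/well in medium containing 20 nM camptothecin, exposed to pin-transferred compounds, and grown at 37 °C for at least 48 hr. Viability was read as ATP luminescence.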
Gal4-VP16 FLuc: Gal4-VP16 reporter inhibition counter-screen; 3.5% of 310,000 active; AID 2546; Drosophila S2 Gal4-VP16 UAS-luciferase, luminescence, 20 h; Potency, µM (highest dose often 53.6 µM), without a hit: at the top dose activity, negative = inhibition, usual class: inhibitors;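 further: Gal4-VP16 expression switched on by copper sulfate through the metallothionein promoter; potency means the concentration at half of the fitted maximal effect; nearly all actives have a fitted effect of over 50% in size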
IL-1B inflam inh: blocks inflammasome-driven IL-1 beta release; 4.7% of 360,000 active; THP-1 LPS/ATP IL-1B secretion, AlphaLISA, 16 h; stronger effect = lower value; activity change, % at 57.5 µM; in the data active means activity change below about -50%; inconclusive means mostly about -30% to -49%
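Secreted IL-1B measured by AlphaLISA bead assay after 16 h compound exposure of THP-1 cells; compounds (final up to 57.5 uM) added 1 h before LPS (250 ng/mL) and ATP (1.25 mM) stimulation; lower signal means less secretion.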
TDP1 cell noCPT: qHTS for Inhibitors of human tyrosyl-DNA phosphodiesterase 1 (TDP1): qHTS in cells in absence of CPT; 15% of 420,000 active; DT40 Tdp1-/- hTDP1 cells, no CPT, ATP luminescence, 48 h; Potency, µM (doses to about 46.2 µM), without a hit: at the top dose activity change, negative = growth inhibition, most hits filed as inhibitors; further: potency means the concentration at half of the fitted maximal effect; nearly all actives have a fitted effect of over 55% in size
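Cells were dispensed at 400 per well, compounds added by pin tool, plates incubated ≥48 hr at 37 °C, then CellTiter-Glo added for 30 min at room temperature before luminescence reading. Line: DT40 Tdp1-/- complemented with hTDP1; camptothecin omitted.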
Starred values were filed as active, the others as inactive; i = inactive; ? = inconclusive; . = not tested or not shown. Only some compounds are listed: those with a hit (about 18% of all), similar ones and a draw of the others. Unless noted, the call rests on the fitted dose curve; in most records, active means well fitted curve in the direction sought with a large enough effect; inconclusive means small, poorly fitted or top-dose-only effect, or another doubt; inactive means no such curve, though single readings can be large; an effect the other way counts as inactive or inconclusive. Unless noted, on the % scale 0 is the no-effect control and ±100 the full control effect.

SMILES | LDHA block | RORgamma inh | TDP1 cell CPT | Gal4-VP16 FLuc | IL-1B inflam inh | TDP1 cell noCPT
Cc1csc(NC(=O)CSCc2c(C)noc2C)n1 | -6 | . | -20% | . | 5 | -21%
CC(=O)Nc1ccc(S(=O)(=O)NCCSCc2c(Cl)cccc2Cl)cc1 | -2 | ? | ? | -28% | -66* | ?
Cc1ccc(C(=O)NNC(=O)c2ccccc2O)cc1S(=O)(=O)N1CCCCC1 | 5 | . | 16µM* | . | 38 | ?
CC(NC(=O)CSc1nnc(C2CC2)n1C1CC1)c1ccc2c(c1)CCCC2 (stereo not given) | -3 | . | . | . | . | .
COC(=O)C1=C(C)NC(C)=C(C(=O)OCC2CCCO2)C1c1ccc(Cl)c([N+](=O)[O-])c1 (stereo not given) | . | 31% | . | 6% | . | .
Cc1cccc(-c2cc3nc(-c4ccccc4)cc(=O)n3[nH]2)c1 | 7 | ? | 23µM* | ? | 1 | 23µM*
O=C(C1=C[C@H](c2ccc3c(c2)OCO3)C[C@H](OCc2ccc(CO)cc2)O1)N1CCCCCCC1 | 0 | 14µM* | ? | -29% | -22 | -14%
Cc1ccc(NC(=O)COc2ccc(-c3nnco3)cc2)cc1S(=O)(=O)N1CCOCC1 | 0 | ? | ? | 4% | -23 | 13µM*
COc1ccc(/C=C2/C(=O)N(C)C(=S)N2C)cc1 | 5 | . | . | . | . | .
FC(F)Sc1ccc(NC(=S)N(Cc2ccccc2)Cc2ccccc2)cc1 | 9 | . | . | . | . | .
CCOC(=O)C1(Cc2ccc(OC)cc2)CCN(C(=O)c2ccc3[nH]ccc3c2)CC1 | -9 | 0% | 9.2µM* | -5% | -4 | 7.3µM*
CCOC(=O)c1cccc(NC(=O)NCc2cccn2Cc2cccc(F)c2)c1 | 5 | . | . | . | . | .
Cc1cc2nc(/C=C/c3cccc(O)c3)sc2cc1C | 8 | . | . | . | . | .
Cc1noc(C)c1COC(=O)c1cc(S(=O)(=O)N2CCOCC2)ccc1F | 1 | . | -9% | . | -5 | -27%
CCOc1ccc(N2CC(c3nc4ccccc4n3Cc3cccc(C)c3)CC2=O)cc1 (stereo not given) | -4 | . | ? | . | . | ?
Cc1cccc2cc(CN(Cc3cccnc3)C(=O)C(C)C)c(=O)[nH]c12 | -3 | . | . | . | . | .
O=C(CCSc1nnc(-c2ccccc2)o1)N1CCOCC1 | -6 | -19% | -15% | -26% | -23 | -20%
O=C(CSc1nc2cc(Cl)ccc2s1)NC1CCCC1 | -4 | . | . | . | . | .
Cc1cccc(C(=O)O/N=C(\N)Cc2cccc3ccccc23)c1 | -1 | ? | -9% | 11µM* | 18 | -2%
CC1CCN(CCCNC(=O)c2ccc3c(=O)n(Cc4ccc(Cl)cc4)c(=S)[nH]c3c2)CC1 | 1 | 13µM* | ? | 20µM* | . | ?
Cc1ccc2nc(CSc3nnc(N4CCCC4)n3-c3ccccc3Cl)cn2c1 | 0 | . | . | . | . | .
CCn1c(C(=O)N2CCC(C(=O)NCc3ccc(OC)cc3)CC2)cc2sccc21 | -2 | ? | ? | 10% | 6 | -15%
COc1ccc(Br)cc1CNC(C)c1ccccc1 (stereo not given) | -1 | 7% | ? | -14% | ? | 29µM*
COc1ccc(NC(=S)N2CCC(C(=O)c3ccc(C)cc3)CC2)c(OC)c1 | -1 | -4% | 13µM* | 8% | -22 | 9.2µM*
CCCCCCCCS(=O)(=O)CCCCCl | -4 | . | . | . | . | .
SMILES | LDHA block | RORgamma inh | TDP1 cell CPT | Gal4-VP16 FLuc | IL-1B inflam inh | TDP1 cell noCPT
Cc1ccccc1/C(=N\S(=O)(=O)c1ccc(Br)cc1)Nc1ccccc1 | -1 | . | ? | . | -6 | 15µM*
O=C(CCC(=O)Nc1ccc(Cl)cc1Cl)N/N=C/c1ccc([N+](=O)[O-])o1 | 16 | ? | 2.6µM* | 16µM* | -77* | 2.9µM*
CCN(CC)S(=O)(=O)c1ccc(N2CCOCC2)c(NC(=O)c2cccc3ccccc23)c1 | -14 | 12% | 26µM* | 3% | ? | 16µM*
Cc1ccc(Cc2c(-c3ccco3)nc3ccc(C)cn23)cc1 | 2 | . | 16µM* | . | -10 | 13µM*
O=C(CCC(=O)c1ccc(Cl)cc1)OCC(=O)c1ccc([N+](=O)[O-])cc1 | -16 | . | . | . | . | .
Cc1cc(Cn2nnc3ccccc32)c(O)c(C(C)(C)C)c1 | 1 | . | 16µM* | . | 25 | 16µM*
Cc1ccc2ccc(C(Nc3ccccc3)c3ccc(F)cc3)c(O)c2n1 (stereo not given) | 1 | . | 9.2µM* | . | 71 | 5.8µM*
COc1cccc(CNC(=O)c2oc3ccc4c(c3c2C)C(=O)CC(C)(C)O4)c1OC | -4 | . | ? | . | . | 16µM*
CCOc1ccc(OCc2ccc(C(=O)N(CC)CC)cc2)cc1 | 1 | 6% | ? | ? | 0 | 15µM*
CCCN1CCC(=O)N(CCSc2ccc(OC)cc2)CC1 | 0 | -8% | 5.8µM* | -7% | 32 | 5.8µM*
CC(c1ccccc1)N(C)C(=O)c1nn(C)c(=O)c2ccccc12 (stereo not given) | -25 | . | . | . | . | .
Cc1ccc(C(=O)NCC(=O)N2CCN(c3ccccc3)CC2)cc1 | 1 | -4% | 7% | 2% | -15 | 6%
CCN(c1ccccc1)S(=O)(=O)c1cccc(C(=O)N2CCN(S(=O)(=O)c3ccccc3)CC2)c1 | -2 | 0% | ? | -11% | -3 | ?
CCCN(C/C=C/I)C1CCc2cccc(O)c2C1 (stereo not given) | . | . | ? | . | . | 15µM*
CCOC1=C(C#N)CC2(CC1)c1ccccc1-c1ccccc12 | -2 | . | ? | . | -30 | 23µM*
COc1ccc(N2Cc3cccc(C(=O)NCc4cccc(Cl)c4)c3C2=O)cc1 | 6 | . | . | . | . | .
COC(=O)c1ccc(Cl)c(NC(=O)CN(c2ccccc2)S(=O)(=O)N(C)C)c1 | 2 | . | . | . | . | .
Cc1ccc(Nc2cc(C)c(O)c(C)c2)cc1 | 38 | 8.9µM* | 5.2µM* | ? | ? | 5.2µM*
CN1CCN(C(=O)c2ccc3c(c2)N(Cc2c(F)cccc2Cl)C(=O)c2ccccc2S3)CC1 | -5 | . | ? | . | . | 23µM*
Cc1cc(S(=O)(=O)NCC(C)O)c(C)cc1Br (stereo not given) | -5 | . | . | . | . | .
Cc1ccc(CCNC(=O)c2ccc(Nc3nc4ccccc4n4nnnc34)cc2)cc1 | -8 | . | ? | . | . | 18µM*
Cc1ccc(NC(=O)CCC(=O)N/N=C/c2cc([N+](=O)[O-])ccc2O)cc1 | -2 | 13µM* | ? | 14µM* | 65 | ?
C/C(=N\NC(=O)c1ccccc1)c1ccc2c3c(cccc13)CC2 | 1 | . | . | . | . | .
CCCn1nnc(NC(=O)/C=C/c2ccc(C(C)C)cc2)n1 | -5 | ? | -11% | ? | -4 | -28%
COc1ccccc1N1CCN(C(=O)c2c(-c3ccccc3)noc2C)CC1 | -8 | -21% | 10µM* | -6% | 40 | 7.3µM*
COc1cc(CNC(=O)N2CCN(Cc3ccc(Br)s3)CC2)cc(OC)c1OC | -6 | . | . | . | . | .
